From the supplement of paper PMC12645437, “Orthogonal IMiD-Degron Pairs Induce Selective Protein Degradation in Cells” (ACS Chemical Biology, 2025)
In all, about 8,300 sequences were measured (“log2 fold change of degron read counts, EGFP-low vs EGFP+ sorted cells (limma voom), compound-induced degradation”: median about -1.1, highest 2% from about 3.2 on). The full list was thinned out, with the highest values kept by preference.

T1: CRBN, Q96SW2
T1 chain: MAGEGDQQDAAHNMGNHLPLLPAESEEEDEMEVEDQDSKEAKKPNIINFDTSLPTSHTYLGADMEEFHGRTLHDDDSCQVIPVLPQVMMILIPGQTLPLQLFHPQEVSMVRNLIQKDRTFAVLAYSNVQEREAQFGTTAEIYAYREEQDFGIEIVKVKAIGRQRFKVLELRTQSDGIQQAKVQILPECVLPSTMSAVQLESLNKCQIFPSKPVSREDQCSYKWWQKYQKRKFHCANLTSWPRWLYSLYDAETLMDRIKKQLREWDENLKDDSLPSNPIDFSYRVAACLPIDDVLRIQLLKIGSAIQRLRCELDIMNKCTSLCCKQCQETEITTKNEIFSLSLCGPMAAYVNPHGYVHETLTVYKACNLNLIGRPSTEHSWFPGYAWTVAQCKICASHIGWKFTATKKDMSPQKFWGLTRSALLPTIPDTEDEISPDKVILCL


Target: T1, CRBN, Q96SW2
Test: log2 fold change of degron read counts, EGFP-low vs EGFP+ sorted cells (limma voom), compound-induced degradation; higher = more compound-induced degradation of the degron-EGFP fusion; degrons are variants of IKZF1/3 zinc finger 2; compound dose not given here
Conditions: Jurkat, 18 h
[1] = compound: compound 19 (5-tert-butyl-thalidomide)
[2] = compound: compound 22 (5-morpholino-thalidomide)
[3] = compound: compound 33 (diphenyl IMiD analogue)
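Further: pooled lentiviral library of zinc finger degron-EGFP fusions in mCherry-positive Jurkat cells, FACS-sorted after compound exposure, with degron abundance counted by next-generation sequencing.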

Sequence	log2 fold change of degron read counts [1]	log2 fold change of degron read counts [2]	log2 fold change of degron read counts [3]	log2 fold change of degron read counts (compound: thalidomide)
FNCDVCGAHFTQKGNLLRHIKL [46F_47N_49D_50V_52G_53A_54H_55F_67L_, Q9UKT9]	-0.166	-1.87	-1.95	-2.36
FLCPQCGAPFTQKGNLLRHIKL [46F_47L_49P_50Q_52G_53A_54P_55F_67L_, Q9UKT9]	-1.51	-0.398	0.89	0.718
LRCNQCGFVCTQKGNLLRHIKL [46L_47R_49N_50Q_52G_53F_54V_55C_67L_, Q9UKT9]	-1.27	-2.74	-1.29	-1.39
FGCEICGAFFTQKGNLLRHIKL [46F_47G_49E_50I_52G_53A_54F_55F_67L_, Q9UKT9]	2.48	1.05	2.58	0.0705
FECPVCGADFTQKGNLLRHIKL [46F_47E_49P_50V_52G_53A_54D_55F_67L_, Q9UKT9]	-1.59	-1.56	2.05	2.24
FWCEVCGAQFTQKGNLLRHIKL [46F_47W_49E_50V_52G_53A_54Q_55F_67L_, Q9UKT9]	3.44	3.79	2.82	2.03
FSCEVCGAQFTQKGNLLRHIKL [46F_47S_49E_50V_52G_53A_54Q_55F_67L_, Q9UKT9]	2.77	2.35	1.32	1.33
FVCEVCGAQFTQKGNLLRHIKL [46F_47V_49E_50V_52G_53A_54Q_55F_67L_, Q9UKT9]	0.146	2.74	2.92	2.99
FRCEVCGAQFTQKGNLLRHIKL [46F_47R_49E_50V_52G_53A_54Q_55F_67L_, Q9UKT9]	0.18	0.339	1.48	1.56
FECEVCGAQFTQKGNLLRHIKL [46F_47E_49E_50V_52G_53A_54Q_55F_67L_, Q9UKT9]	-0.548	-1.16	1.28	2.29
FICEVCGAQFTQKGNLLRHIKL [46F_47I_49E_50V_52G_53A_54Q_55F_67L_, Q9UKT9]	-0.278	2.8	2.99	2.69
FHCEVCGAQFTQKGNLLRHIKL [46F_47H_49E_50V_52G_53A_54Q_55F_67L_, Q9UKT9]	1.71	2.6	1.97	0.794
FYCEVCGAQFTQKGNLLRHIKL [46F_47Y_49E_50V_52G_53A_54Q_55F_67L_, Q9UKT9]	3.53	3.57	2.99	1.94
FNCEVCGAQFTQKGNLLRHIKL [46F_47N_49E_50V_52G_53A_54Q_55F_67L_, Q9UKT9]	2.48	1.07	0.414	0.334
FDCEVCGAQFTQKGNLLRHIKL [46F_47D_49E_50V_52G_53A_54Q_55F_67L_, Q9UKT9]	1.45	0.572	-0.0193	1.19
FACEVCGAQFTQKGNLLRHIKL [46F_47A_49E_50V_52G_53A_54Q_55F_67L_, Q9UKT9]	3.49	2.06	0.981	0.73
FQCEVCGAQFTQKGNLLRHIKL [46F_47Q_49E_50V_52G_53A_54Q_55F_67L_, Q9UKT9]	0.659	2.56	2.21	3.77
FTCNQCGALFTQKGNLLRHIKL [46F_47T_49N_50Q_52G_53A_54L_55F_67L_, Q9UKT9]	-2.64	-2.95	-1.35	-2.16
FRCEICGRWFTQKGNLLRHIKL [46F_47R_49E_50I_52G_53R_54W_55F_67L_, Q9UKT9]	-2.31	-2.38	-1.89	0.776
FFCPICGHAFTQKGNLLRHIKL [46F_47F_49P_50I_52G_53H_54A_55F_67L_, Q9UKT9]	-0.981	-1.5	-0.604	-1.29
FHCNQCGACFTQKGNLLRHIKL [46F_47H_49N_50Q_52G_53A_54C_55F_67L_, Q9UKT9]	-1.49	-1.87	-1.86	-2.37
LRCNQCGFLCTQKGNLLRHIKL [46L_47R_49N_50Q_52G_53F_54L_55C_67L_, Q9UKT9]	-1.18	-1.92	-1.55	-1.3
FLCSVCGHVFTQKGNLLRHIKL [46F_47L_49S_50V_52G_53H_54V_55F_67L_, Q9UKT9]	-2.42	-2.11	-2.5	-2.18
FFCEQCGAAFTQKGNLLRHIKL [46F_47F_49E_50Q_52G_53A_54A_55F_67L_, Q9UKT9]	0.842	1.01	0.32	-1.11
FTCNQCGAMFTQKGNLLRHIKL [46F_47T_49N_50Q_52G_53A_54M_55F_67L_, Q9UKT9]	-2.5	-2.41	-1.29	-1.58
FWCPQCGARFTQKGNLLRHIKL [46F_47W_49P_50Q_52G_53A_54R_55F_67L_, Q9UKT9]	0.926	3.08	0.0765	0.0591
FGCEVCGAQFTQKGNLLRHIKL [46F_47G_49E_50V_52G_53A_54Q_55F_67L_, Q9UKT9]	3.18	2.36	1.12	0.866
FFCEVCGAQFTQKGNLLRHIKL [46F_47F_49E_50V_52G_53A_54Q_55F_67L_, Q9UKT9]	3.36	3.6	2.42	1.89
FTCEVCGAQFTQKGNLLRHIKL [46F_47T_49E_50V_52G_53A_54Q_55F_67L_, Q9UKT9]	-0.192	2.19	2.27	2.79
